Measured values reported in PubChem BioAssay (Tox21).
Inconclusive results are not listed. Calls of active or inactive are those of the source. Unless noted, calls come from the whole dose curve; as a rule, active = well fitted curve in the direction sought with a large enough effect in the repeat runs; inconclusive = weak or mixed curves; inactive = no such curve, though single readings can be large; an effect the other way counts as inactive or inconclusive.

Assays:
[1] = qHTS assay to identify small molecule agonists of the hypoxia (HIF-1) signaling pathway - cell viability counter screen (AID 1224844; calls by dose curve; note: nearly all actives have a fitted effect of over 50% in size; note: potency is the fitted concentration of half-maximal effect; for activity change, negative = cytotoxicity: % is set by controls: 0 for no effect and ±100 for the full control effect)
Summary of the method: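 Viability counter screen: HRE-bla ME-180 cells plated 5 hrs before compound addition, treated 17 hrs at 37C and 5% CO2, then CellTiter-Glo added after the FRET reporter read; luminescence after 30 min.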

[2] = qHTS assay to identify small molecule agonists of H2AX - cell viability counter screen (AID 1224847; calls by dose curve; note: nearly all actives have a fitted effect of over 30% in size; note: potency is the fitted concentration of half-maximal effect; for activity change, negative = cytotoxicity: top concentration of the series differs between compounds; % is set by controls: 0 for no effect and ±100 for the full control effect)
Summary of the method: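 Counter-screen for viability: CellTiter-Glo ATP luminescence read after 3 h compound treatment (15-point titration, 0.76% DMSO final) of CHO-K1 cells at 37C, with 30 min room-temperature reagent incubation.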

[3] = qHTS RealTime-Glo MT Cell Viability Assay in HepG2 cells - 24 hour (AID 1224867); note: nearly all actives have a fitted effect of over 50% in size; note: potency is the fitted concentration of half-maximal effect; for activity change, negative = cytotoxicity: % is set by controls: 0 for no effect and ±100 for the full control effect
Summary of the method: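 qHTS, HepG2, 600 cells/well, RealTime-Glo (NanoLuc + prosubstrate) added with cells; 5 h preincubation; DMSO compound addition; 37 C; luminescence at 0/8/16/24/32/40 h.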

[4] = qHTS RealTime-Glo MT Cell Viability Assay in HEK293 cells - 32 hour (AID 1224868); note: nearly all actives have a fitted effect of over 50% in size; note: potency is the fitted concentration of half-maximal effect
Summary of the method: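 Assay medium contained NanoLuc luciferase plus cell-permeant prosubstrate, added with HEK293 cells at 600 cells/well. After 5 h at 37 C/5% CO2 compounds were added; plates stayed at 37 C for 40 h with serial luminescence reads.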

[5] = A CellTox Green Cytotoxicity Assay to monitor cytotoxicity in HEK293 cells - 0 hour (AID 1224869); note: % is set by controls: 0 for no effect and ±100 for the full control effect; nearly all actives have a fitted effect of over 50% in size
Summary of the method: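 Dead-cell fluorescence measured kinetically: asymmetric cyanine dye, HEK293, 600 cells/well, 5 h settle, 23 nL cpd/DMSO, 37 C, reads 0–40 h every 8 h.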

[6] = qHTS RealTime-Glo MT Cell Viability Assay in HepG2 cells - 40 hour (AID 1224870); note: nearly all actives have a fitted effect of over 50% in size; note: potency is the fitted concentration of half-maximal effect
Summary of the method: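 HepG2 cells mixed with RealTime-Glo MT reagents (NanoLuc plus cell-permeant prosubstrate) were seeded at 600 cells/well, incubated 5 h at 37 C/5% CO2, then pinned with compounds in DMSO; nonlytic luminescence tracked viability during 40 h treatment.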

[7] = qHTS assay to identify small molecule antagonists of the estrogen related receptor (ERR) signaling pathway from Tox21 library (AID 1224848); note: nearly all actives have a fitted effect of over 50% in size; note: potency is the fitted concentration of half-maximal effect
Summary of the method: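 First, 2,000 ERR cells per well were plated and held 6 h at 37 C/5% CO2. Next, compounds in DMSO were pinned in and left 18 h at 37 C. Finally, ONE-Glo was added and luminescence read after 30 min at room temperature.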

[8] = qHTS assay to identify small molecule agonists of the estrogen related receptor (ERR) signaling pathway from Tox21 library (AID 1224849; calls by dose curve; note: % is set by controls: 0 for no effect and ±100 for the full control effect; nearly all actives have a fitted effect of over 15% in size); settings: ERR reporter cell line, ONE-Glo luciferase, 18 h; at 92.4 µM (top of the series) unless noted
Summary of the method: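 Quantitative HTS in agonist format: NTP ERR cell line, compounds transferred in DMSO after 6 h plating, 18 h incubation at 37 C, ONE-Glo luminescence endpoint.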

[9] = qHTS assay to identify small molecule agonists of H2AX (AID 1224845; active = well fitted activation curve with a large enough effect in the signal ratio in the repeat runs, not every such curve was filed as active; the % refers to the signal ratio; note: potency is the fitted concentration of half-maximal effect)
Summary of the method: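 Wild-type CHO-K1 cells plated overnight, then exposed 3 hr at 37C to compounds at 15 concentrations (0.76% DMSO). Lysed, then HTRF anti-pH2AX(S139)-cryptate/anti-H2AX-d2 detection after 24 hr at room temperature; emissions 665 and 620 nm.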

[10] = qHTS assay to identify small molecule agonists of the hypoxia (HIF-1) signaling pathway (AID 1224846; active = well fitted activation curve with a large enough effect in the signal ratio in the repeat runs, not every such curve was filed as active; the % refers to the signal ratio; note: % is set by controls: 0 for no effect and ±100 for the full control effect)
Summary of the method: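 Agonist mode reporter screen. ME-180 cells stably expressing bla under HRE control received test compounds in DMSO for 17 hrs (37C, 5% CO2), and beta-lactamase activity was then detected with the CCF4-AM FRET substrate.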

Clc1ccc(C(Cn2ccnc2)OCc2ccc(Sc3ccccc3)cc2)c(Cl)c1 (stereo not drawn)
inactive: Potency [1] | Potency [2] | Potency [3] | Potency [4] | Potency [5] | Potency [6]

CC(=O)N1CCN(c2ccc(OC[C@H]3CO[C@](Cn4ccnc4)(c4ccc(Cl)cc4Cl)O3)cc2)CC1
inactive: activity change, positive = activation [8] -79.4%
active: Potency [1] 49 µM | Potency [2] 101 µM | Potency [7] 12.2 µM | Potency [3] 49 µM | Potency [4] 24.5 µM | Potency [6] 54.9 µM

COc1ccc(-c2ccc3cc(C(=O)O)ccc3c2)cc1C12CC3CC(CC(C3)C1)C2
inactive: Potency [2] | Potency [5]
active: Potency [1] 13.4 µM | Potency [4] 5.35 µM

N=C1C=CC(=C(c2ccc(N)cc2)c2ccc(N)cc2)C=C1
inactive: Potency [1] | activity change, positive = activation [8] -66.1%
active: Potency [2] 28.4 µM | Potency [7] 2.17 µM | Potency [3] 24.5 µM | Potency [4] 2.19 µM | Potency [6] 38.9 µM

CCCCCCCCCCCC(=O)NCCCN(C)C
inactive: Potency [5]
active: Potency [1] 49 µM | Potency [2] 101 µM | Potency [3] 43.6 µM | Potency [4] 38.9 µM | Potency [6] 38.9 µM

[Cl][Au]([Cl])[Cl]
active: Potency [1] 3.89 µM | Potency [7] 3.06 µM | Potency [6] 8.71 µM
inactive: Potency [2] | Potency [5]

O=C(Nc1cccc(C(F)(F)F)c1)c1cc(Br)cc(Br)c1O
active: Potency [1] 19.5 µM | Potency [2] 16 µM | Potency [4] 4.36 µM | Potency [6] 21.9 µM
inactive: Potency [5]

CCCCCCCCCCCC[N+](C)(C)CCCCCCCCCCCC
inactive: Potency [5]
active: Potency [1] 21.9 µM | Potency [2] 28.4 µM | Potency [7] 13.7 µM | Potency [4] 5.49 µM | Potency [6] 6.92 µM

Oc1ccc(C2(c3ccc(O)cc3)CC3CC2C2CCCC32)cc1 (stereo not drawn)
active: Potency [1] 33.3 µM | Potency [2] 86.2 µM | Potency [7] 58.7 µM | Potency [4] 41.9 µM
inactive: activity change, positive = activation [8] -75.2% | Potency [3] | Potency [5] | Potency [6]

O=C(OC[C@H]1O[C@@H](OC(=O)c2cc(O)c(O)c(OC(=O)c3cc(O)c(O)c(O)c3)c2)[C@H](OC(=O)c2cc(O)c(O)c(OC(=O)c3cc(O)c(O)c(O)c3)c2)[C@@H](OC(=O)c2cc(O)c(O)c(OC(=O)c3cc(O)c(O)c(O)c3)c2)[C@@H]1OC(=O)c1cc(O)c(O)c(OC(=O)c2cc(O)c(O)c(O)c2)c1)c1cc(O)c(O)c(OC(=O)c2cc(O)c(O)c(O)c2)c1
inactive: activity change, negative = cytotoxicity [1] -0.825% [at 15.8 µM] | Potency [2] | activity change, negative = cytotoxic [4] -17.3% [at 15.8 µM] | cytotoxicity [5] -16.9% [at 15.8 µM]

NC(=O)C1(N2CCCCC2)CCN(CCCN2c3ccccc3CCc3ccc(Cl)cc32)CC1
inactive: Potency [5]
active: Potency [1] 21.3 µM | Potency [2] 55.2 µM | Potency [3] 23.9 µM | Potency [4] 21.3 µM | Potency [6] 23.9 µM

CN(C)c1ccc(C2(c3ccc(N(C)C)cc3)OC(=O)c3cc(N(C)C)ccc32)cc1
inactive: Potency [1] | Potency [2] | Potency [7] | activity change, positive = activation [8] -13.6% | Potency [4] | Potency [5]

CC1=C(C(=O)OC(C)C)C(c2cccc([N+](=O)[O-])c2)C(C(=O)OC2CN(C(c3ccccc3)c3ccccc3)C2)=C(N)N1 (stereo not drawn)
active: Potency [1] 6.74 µM | Potency [2] 55.2 µM | Potency [7] 26.6 µM | Potency [3] 21.3 µM | Potency [6] 23.9 µM
inactive: activity change, positive = activation [8] -68.1% [at 42.5 µM] | Potency [5]

Nc1ccc(N)c2ccccc12
inactive: Potency [5]
active: Potency [1] 24.5 µM | Potency [2] 101 µM | Potency [7] 27.3 µM

CC(C)c1ccc2c(c1)CC[C@H]1[C@](C)(CN)CCC[C@]21C
inactive: Potency [5]
active: Potency [1] 49 µM | Potency [2] 89.8 µM | Potency [7] 68.6 µM | Potency [3] 13.8 µM | Potency [4] 11 µM | Potency [6] 11 µM

CC1=C(/C=C/C(C)=C/C=C/C(C)=C/C=O)C(C)(C)CCC1
inactive: Potency [5]
active: Potency [1] 30.7 µM | Potency [2] 39.9 µM | Potency [3] 54.6 µM | Potency [4] 19.4 µM

O=[N+]([O-])c1cc([N+](=O)[O-])c2ccc(S(=O)(=O)O)cc2c1O
inactive: Potency [1] | Potency [2] | Potency [4] | Potency [5] | Potency [6]

CCN(CC)CCCC(C)Nc1c2ccc(Cl)cc2nc2ccc(OC)cc12 (stereo not drawn)
active: Potency [1] 16.9 µM | Potency [3] 6.74 µM | Potency [4] 2.68 µM | Potency [6] 5.35 µM
inactive: Potency [2] | Potency [5]

CCCCCCCC[N+](CCCCCCCC)(CCCCCCCC)CCCCCCCC
active: Potency [1] 13.8 µM | Potency [2] 17.9 µM | Potency [7] 0.768 µM | Potency [3] 24.5 µM | Potency [4] 6.15 µM | Potency [6] 24.5 µM
inactive: activity change, positive = activation [8] -81.8% | Potency [5]

OCc1c[nH]c2ccccc12
active: Potency [7] 13.7 µM
inactive: Potency [1] | activity change, positive = activation [8] -39.5% | Potency [3] | Potency [5] | Potency [6]

Cc1ccc(-n2nc(C(C)(C)C)cc2NC(=O)Nc2ccc(OCCN3CCOCC3)c3ccccc23)cc1
active: Potency [9] 49.2 µM
inactive: Potency [10] | Potency [2] | activity change, positive = activation [8] -18.8% [at 42.5 µM] | Potency [3] | Potency [5] | Potency [6]

ON=C1CCCC1
inactive: Potency [10] | activity change, positive = activation [8] -71.1% | Potency [3] | Potency [5] | Potency [6]
active: Potency [9] 104 µM | Potency [7] 39.9 µM | Potency [4] 25.4 µM
